Compound activity from PubChem BioAssay.
Shown is part of a subset that was picked to be rich in hits.
Dicer inh – human Dicer pre-microRNA cleavage inhibition; cat-ELCCA pre-miR-21 Dicer processing, chemiluminescence; stronger effect = higher value; Q9UPY3; z-score at 25 µM; 47,000 compounds, 6% hits; AID 1347074; in the data active means z-score above about 3, passing the limit was not always enough;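 further: plate controls were vehicle for no effect and no enzyme for full effect; higher signal means more uncleaved substrate so more Dicer inhibition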
Active calls of the source: *.

SMILES	Dicer inh
O=C(NC(CO)C(=O)O)c1cncc(Br)c1 (stereo not given)	0.03
COc1ccc(Cc2noc(N)n2)cc1	-1.2
CCOC(=O)C1=C(C)N2CCCN=C2S1	3.3*
Cc1oc2c(F)c(F)c(F)c(F)c2c1C(=O)ONC(N)c1ccc(OS(=O)(=O)N(C)C)cc1 (stereo not given)	0.4
CC(C)(C)SCCN=C(Nc1cccc(F)c1)c1cccc(Cl)c1	-2.9
COc1ccc(-c2nnsc2N)cc1	0.86
Nc1n[nH]c(=O)c2cc(-c3ccc(Cl)cc3)[nH]c(=O)c12	-0.77
COc1ccc(C2CC(=O)C3=C(C2)Nc2ccccc2NC3c2ccc3c(c2)OCO3)cc1OC (stereo not given)	2.1
COc1ccc(C2=NN3C(C2)c2cc(Br)ccc2OC3c2cccnc2)cc1 (stereo not given)	4.2*
COC(=O)c1ccc(C2c3c(oc4ccc(F)cc4c3=O)C(=O)N2Cc2ccc3c(c2)OCO3)cc1 (stereo not given)	0.15
Cc1nc2c(=O)n(-c3ccc(F)cc3F)nc(C)c2s1	3.2*
COc1ccc(Cc2nc3c4c5c(sc4ncn3n2)CCCCC5)cc1OC	-3.9
O=[N+]([O-])c1ccc(Oc2cncc(Cl)c2)c(-c2nnc(-c3cccc(Cl)c3)o2)c1	-0.02
Cc1ccc(C2C3=C(Nc4c2c(=O)n(C)c(=O)n4C)c2ccccc2C3=O)cc1 (stereo not given)	0.93
CCOc1ccc(N(C)S(=O)(=O)c2ccc(Cl)cc2)cc1	3.1*
COc1ccc(C2c3c(oc4ccc(C)cc4c3=O)C(=O)N2CCCN(C)C)cc1 (stereo not given)	-0.2
COCc1[nH]nc2c1C(c1c[nH]c3ccccc13)C(C#N)=C(N)O2 (stereo not given)	-6.6
c1ccc(-c2nnc(-c3ccccc3)o2)cc1	1.1
COCCCNC(=S)NNC(=O)c1c(OC)cc(C(F)(F)F)cc1C(F)(F)F	-0.74
c1ccc(CN2CCC(N3CCN(C4CCCCC4)CC3)CC2)cc1	0.42
COc1cc(C(=O)O)cc(Br)c1OC	0.34
COc1ccc(/C=C/c2sc(C)c(C)[n+]2C)cc1	-4.8
CC(CN1CCOCC1)OC(=O)C1c2ccccc2Oc2ccccc21 (stereo not given)	-1.1
Cc1cccc(C)c1NC(=S)NNC(=O)c1cccnc1	-0.05
Cc1nn2c3c(cnc2c1-c1ccc(F)cc1)C(=O)CC(c1ccco1)C3 (stereo not given)	1
SMILES	Dicer inh
C=CCN1C(=O)C2(/C(=C(/O)c3ccc4c(c3)CC(C)O4)C(=O)C(=O)N2CCN(C)C)c2ccccc21 (stereo not given)	2
Nc1ccc(-c2nc3cc(N)c(Cl)cc3[nH]2)cc1	7.8
COc1ccccc1CNc1nc2ccccc2n1CCN1CCOCC1	6.2*
COc1cccc(C(Nc2cc(C)ccn2)c2ccc3ccc(C)nc3c2O)c1 (stereo not given)	6.8*
Cc1cc(S(=O)(=O)/N=C/N(C)C)c(Cl)cc1Cl	-1.6
CCN1C(=O)C2(/C(=C(/O)c3ccc(C)cc3)C(=O)C(=O)N2CCCOC)c2ccccc21 (stereo not given)	3.3*
O=C(c1ccccc1)c1cccc(NC(=O)c2cccnc2Oc2ccccc2)c1	0.06
COC(=O)c1ccc(CN2CCOCC2)o1	0.09
Nc1c(C(=O)Nc2cc(F)ccc2F)sc2nc(-c3cccs3)ccc12	-0.03
O=C(Nc1ccc(Cl)c(Cl)c1Cl)C(Cl)Cl	-0.32
Cc1c(-c2ccc(-c3ccccc3F)cc2)nc2ccc(F)cc2c1C(=O)O	0.46
S=C(NCCn1ccnc1)Nc1ccc(Cl)cc1	0.86
Cn1c(=O)c2c(nc(N/N=C/c3ccc(O)cc3)n2Cc2c(Cl)cccc2Cl)n(C)c1=O	4.8
Clc1ccc(-c2cc3ccccc3[nH]2)cc1	9.6
CC(C)c1nnc(NC(=O)C2c3ccccc3Oc3ccccc32)s1	0.88
CCC1CSc2nc3ccsc3c(=O)n21 (stereo not given)	50
CC(C)(C)OC(=O)/C(C#N)=C/c1ccc(C(F)(F)F)cc1	15
CCOC(=O)c1c(N)n(C2CCCC2)c2nc3ccccc3nc12	-12
NC(=O)Cn1c(CSc2nc3ccccc3n2Cc2ccccc2)nc2ccccc21	4.2*
N#Cc1cn(-c2ccc(Cl)cc2)c(=O)n(Cc2c(Cl)cccc2Cl)c1=O	-0.02
CC(C)(C)NC1=C(C#N)C(=O)NC(c2ccccc2O)S1 (stereo not given)	3.9*
CN(C)CCCOC(=O)c1ccc2c(c1)OCCO2	0.14
O=C(O)CNC(=O)c1cccc(Cl)c1	0.67
Cc1ccc(C)c(COc2ccc(C)nc2NC(=O)c2ccc(F)cc2)c1	3.8*
O=C(O)CCC(C(=O)O)N1C(=O)c2ccccc2C1=O (stereo not given)	3.2*
SMILES	Dicer inh
COc1ccc(C2NC(=O)c3ccccc3N2)cc1O (stereo not given)	1.3
CSc1nnc2c(n1)OC(C)=Nc1ccccc1-2	0.37
Nc1ncnc2c1ncn2CCN1CCCCC1	-1.7
O=C1CC(c2c[nH]c3ccccc23)C(=O)N1c1ccccc1 (stereo not given)	1.2
COc1ccc(-c2c(C(F)(F)F)oc3cc(O)cc(O)c3c2=O)cc1	5.3*
CCOC(=O)C1=C(C)N=C2SCCC(=O)N2C1c1ccccc1 (stereo not given)	-0.6
Cc1ccc(-c2cn3c4ccccc4nc3n2CCCN2CCCCC2)cc1	2.9
CCOC(=O)CNC(=O)c1cccc(Cl)c1	-0.89
CCCCN1C(=O)C(O)(CC(=O)c2ccc(C)s2)c2cc(Br)ccc21 (stereo not given)	2.3
Cc1cc(C)nc(SCc2ccccc2)n1	-0.98
CC(C)(C)c1cc(C(=O)O)nn1-c1ccccc1	0.69
CC1(C(=O)O)NC(c2ccc(O)cc2O)C2C(=O)N(c3ccc(Br)cc3)C(=O)C21 (stereo not given)	5*
Cn1c(=O)[nH]c(=O)c2c1nc(Br)n2CC(O)COc1ccc2ccccc2c1 (stereo not given)	-0.39
Cc1nc2ccc(Cc3ccc4nc(C)[nH]c4c3)cc2[nH]1	5*
Cc1ccc(C(=O)/C=C/Sc2nccc(C)n2)cc1	2.9
COc1ccc(C2CC(=O)C3=C(C2)Nc2ccccc2NC3c2ccc(OC)c(O)c2)cc1 (stereo not given)	1
COc1ccc(OC)c(CNc2nc3ccccc3n2C)c1	2.5
COc1ccc(N/C=C\C(=S)c2ccc(OC)cc2)cc1	-0.36
O=C(CSc1nnc(-c2ccco2)n1-c1ccccc1)c1c[nH]c2ccccc12	0.79
O=S(=O)(Cc1ccc(Cl)cc1)c1ccc(C(F)(F)F)cn1	1.7
O=C(Cn1nnc2sc3c(c2c1=O)CCCC3)Nc1ccccc1F	1.5
O=C(Nc1ccccc1)c1cc2ccccc2o1	0.54
CCN(CC)CCn1c(NCc2ccccc2Cl)nc2ccccc21	2.8
O=C(c1cc(F)c(F)cc1Cl)n1cccn1	-0.66
O=C(Nc1nc(-c2ccc(F)c(F)c2)cs1)c1cccs1	3
SMILES	Dicer inh
Cc1ccc2occ(C3Nc4ccccc4NC4=C3C(=O)CC(c3ccccc3Cl)C4)c(=O)c2c1 (stereo not given)	2.3
O=C1CC(c2cccc(Cl)c2)Cc2nc3nc(C(F)(F)F)nn3cc21 (stereo not given)	3.8*
CNC(=S)NNC(=O)c1ccccc1Cl	-0.28
Nc1nc2ccc(Cc3nc4ccccc4o3)cc2s1	-0.46
CCc1ccc(S(=O)(=O)Nc2ccc3oc(=O)sc3c2)cc1	7.9*
COc1ccc2c(c1)C(C)CC(C)(C)N2C(=O)CSc1ncn[nH]1 (stereo not given)	0.09
